For one assay, the system named is MKL-1. Put plainly: qHTS assay to identify novel small-molecules to repurpose for Merkel cell carcinoma treatment (AID 1296009). Note: nearly all actives have a fitted effect of over 60% in size. The conditions noted are these: MCC and control cell lines, CellTiter-Glo viability, 72 h; series mostly up to 46 µM. In outline: (§1)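 qHTS format: cells treated with library compounds in DMSO across 8 (NPC) or 11 (MIPE) concentrations. Readout after 72 hr at 37 degree celsius was CellTiter-Glo luminescence.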
In general terms: qHTS replaces the single test concentration by a dilution series.

A further assay relates to C33A. Put plainly: Primary qHTS to identify gynecologic anti-cancer compounds using libraries of approved drugs and bioactive compounds (AID 1345084). Note: nearly all actives have a fitted effect of over 55% in size. The settings on record: Gynecologic cancer cell panel viability, ATPlite luminescence, 48 h; series mostly up to 57.5 µM. Put shortly:
(§2)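 Five-point cytotoxicity, 48 h drug exposure at 37 C, 5% CO2, on cells seeded 16 h beforehand. ATP content read by ATPlite luminescence.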

Another assay relates to CASKI. Described as above. The settings on record: Gynecologic cancer cell panel viability, ATPlite luminescence, 48 h; series mostly up to 57.5 µM. In outline:
as §2
Background: Cellular ATP, detected with luciferase, serves as a proxy for viable cell number.

The test system of a further assay is Es-2. Described as above. The conditions noted are these: Gynecologic cancer cell panel viability, ATPlite luminescence, 48 h; series mostly up to 57.5 µM. In outline: as §2
In the next assay the test system is HeLa. Described as above. The settings on record: Gynecologic cancer cell panel viability, ATPlite luminescence, 48 h; series mostly up to 57.5 µM. In outline:
as §2

In another assay the test system is Hek293T. Described as above. The conditions noted are these: Gynecologic cancer cell panel viability, ATPlite luminescence, 48 h, control line for the selectivity index; series mostly up to 57.5 µM. In outline:
as §2

The next assay deals with JEG-3. Described as above. The settings on record: Gynecologic cancer cell panel viability, ATPlite luminescence, 48 h; series mostly up to 57.5 µM. Put shortly: as §2
For another assay, the system named is OV90. The description is as above. The conditions noted are these: Gynecologic cancer cell panel viability, ATPlite luminescence, 48 h; series mostly up to 57.5 µM. Put shortly: as §2
A further assay concerns PA-1. The assay is described as above. The settings on record: Gynecologic cancer cell panel viability, ATPlite luminescence, 48 h; series mostly up to 57.5 µM. Put shortly:
as §2

In another assay the test system is SKOV3. The description is as above. The conditions noted are these: Gynecologic cancer cell panel viability, ATPlite luminescence, 48 h; series mostly up to 57.5 µM. In outline: as §2
Another assay concerns Tov-21-G. The assay is described as above. The conditions noted are these: Gynecologic cancer cell panel viability, ATPlite luminescence, 48 h; series mostly up to 57.5 µM. In outline:
as §2

For a further assay, the system named is Tov112D. The assay is described as above. The settings on record: Gynecologic cancer cell panel viability, ATPlite luminescence, 48 h; series mostly up to 57.5 µM. In outline:
as §2

For the next assay, the system named is MKL-2. Description: qHTS assay to identify novel small-molecules to repurpose for Merkel cell carcinoma treatment (AID 1296009). Note: nearly all actives have a fitted effect of over 60% in size. The conditions noted are these: MCC and control cell lines, CellTiter-Glo viability, 72 h; series mostly up to 46 µM. Put shortly: as §1
The subject of a further assay is UISO. The assay is described as above. The conditions noted are these: MCC and control cell lines, CellTiter-Glo viability, 72 h; series mostly up to 46 µM. In outline: as §1
In another assay the test system is WaGa. The description is as above. The conditions noted are these: MCC and control cell lines, CellTiter-Glo viability, 72 h; series mostly up to 46 µM. In outline:
as §1

The nature of assay [1]: qHTS assay to identify inhibitors of the type 1 interferon - major histocompatibility complex class I in skeletal muscle: Counter screen cell viability and HiBit confirmation (AID 1347412). Note: nearly all actives have a fitted effect of over 60% in size. The conditions noted are these: iHSKM muscle cells + IFN-b, HiBiT or CellTiter-Glo, 24 h; Potency: HiBiT; Viability, at 45.9 µM (top of the series). Put shortly:
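CRISPR HLA-B*08:01-HiBit immortalized human myoblasts (C25cl48) stimulated with 4 ng/ml IFN-beta and compounds (12-point 1:3, top 46 uM final) for 24 h at 37 C. Duplicate plates read by HiBit lytic luminescence or CellTiter Glo ATP.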

Results filed as inconclusive are left out. The source made the active and inactive calls. Calls come from the whole dose curve; as a rule, active = well fitted curve in the direction sought with a large enough effect; inconclusive = small, poorly fitted or top-dose-only effect, or another doubt; inactive = no such curve, though single readings can be large; an effect the other way counts as inactive or inconclusive.

Data on 16 molecules can be found in PubChem BioAssay (NCATS).
Potency is the fitted concentration of half-maximal effect.

In the case of `O=C(Nc1cc2cc[nH]c2cn1)c1ccccc1`, the Potency in the assay with MKL-1 was 14.8 µM (active); with C33A, 1.41 µM (active); in the assay with CASKI it was 1.78 µM (active); in the assay on Es-2, 1.58 µM (active); in the assay with HeLa it was 1.41 µM (active); in the assay with Hek293T it was 2.24 µM (active). The Potency in the assay with JEG-3 is 1.12 µM (active); with OV90, 0.891 µM (active); with PA-1, 0.891 µM (active); in the assay on SKOV3 it was 2 µM (active); with Tov-21-G, 1.26 µM (active); in the assay with Tov112D it was 2 µM (active).
As to `O=C1NCCc2[nH]c(-c3ccncc3)cc21`, the Potency in the assay on MKL-2 is 13.2 µM (active); with UISO, 4.18 µM (active).
Consider `CCNC(=O)c1cc2c(-c3cc(OCCN4CCCC4)c(Cl)cc3Cl)nc(N)nc2s1`, for which the Potency result in the assay with MKL-2 was “inactive”. Moreover, the Potency is 2.96 µM (active) in the assay on UISO and 1.18 µM (active) with WaGa.
Turning to `c1cncc(CN2CCC(n3ncc4c(N5CCOCC5)nc(-c5ccc6[nH]ccc6c5)nc43)CC2)c1`, in the assay with MKL-1, the Potency result is “inactive”. Moreover, the Potency in the assay with C33A is 31.6 µM (active); in the assay on CASKI it was 10 µM (active); in the assay on Hek293T, 11.2 µM (active); in the assay with OV90, 22.4 µM (active); in the assay on PA-1 it was 17.8 µM (active); in the assay on SKOV3, 10 µM (active). Further, the Potency with Tov-21-G is 12.6 µM (active); in the assay with Tov112D, 28.2 µM (active).
As for `COc1ccc(Nc2cc(-c3cnc(N)nc3)nc(N3CCOCC3)n2)cn1`, the Potency result with MKL-1 is “inactive”. For the same molecule, the Potency with UISO is 4.18 µM (active).
In the case of `Cc1ccc2nc(NCCN)c3ncc(C)n3c2c1`, the Potency is 14.8 µM (active) in the assay on MKL-2, 20.9 µM (active) in the assay with UISO and 3.13 µM (active) in assay [1].
As for `CCOC(=O)N1CCN([N+]([O-])=NOc2ccc([N+](=O)[O-])cc2[N+](=O)[O-])CC1`, the Potency in the assay on MKL-1 was 10.5 µM (active); in the assay with MKL-2 it was 6.62 µM (active); in the assay on WaGa it was 11.8 µM (active).
For the molecule `CC[C@]12C=CCN3CC[C@@]4(c5cc([C@@]6(C(=O)OC)C[C@H]7C[C@@H](C(C)(F)F)CN(Cc8c6[nH]c6ccccc86)C7)c(OC)cc5N(C)[C@H]4[C@@](O)(C(=O)OC)[C@H]1OC(C)=O)[C@@H]32`, the Potency in the assay with WaGa was 0.0059 µM (active).
For `CC(=O)O[C@@]12CO[C@H]1C[C@H](O)[C@@]1(C)C(=O)[C@H](O)C3=C(C)[C@@H](OC(=O)C(O)[C@@H](NC(=O)OC(C)(C)C)c4ccccc4)C[C@@](O)([C@@H](OC(=O)c4ccccc4)[C@@H]21)C3(C)C` (stereo partly drawn), the Potency entry in the assay on MKL-1, with MKL-2, with UISO and with WaGa was “inactive” throughout.
In the case of `Cc1ncc(-c2ccnc(Nc3ccc(S(C)(=O)=O)cc3)n2)n1C(C)C`, the Potency in the assay on CASKI was 7.08 µM (active); with Es-2 it was 10 µM (active); with HeLa it was 7.08 µM (active); with Hek293T it was 5.01 µM (active); in the assay with PA-1 it was 5.01 µM (active); with Tov-21-G it was 10 µM (active). Further, the Potency in the assay on Tov112D was 10 µM (active). Besides, the Potency result with JEG-3 was “inactive”.
As to `FC(F)(F)c1ccc(Nc2nc3ccc(Oc4ccnc(-c5ncc(C(F)(F)F)[nH]5)c4)cc3[nH]2)cc1`, the Potency entry in the assay on C33A, in the assay on CASKI, in the assay on Es-2, in the assay with HeLa, in the assay on Hek293T and in the assay with JEG-3 was “inactive” in each case. Besides, in the assay on Tov112D, the Potency result is “inactive”.
As to `CNC(=O)c1cccc(-c2ccc3c(N4CCOC[C@H]4C)nc(N4CCOC[C@H]4C)nc3n2)c1`, the Potency entry in the assay on MKL-2 is “inactive”. For the same molecule, the Potency with UISO is 0.166 µM (active).
Regarding `Cc1cnn(C)c1C(=O)Nc1cc(Nc2ccc3c(C=Cc4ccccn4)n[nH]c3c2)ccc1F`, in the assay with UISO, the Potency is 16.6 µM (active).
On the same count and under the same terms, for `N#Cc1c(NC(=O)c2cccc3ccccc23)sc2c1CCCC2` the value was 1.05 µM (active).
On to `COC1=C2C[C@@H](C)C[C@H](OC)[C@@H](O)[C@@H](C)C=C(C)[C@H](OC(N)=O)[C@@H](OC)C=CC=C(C)C(=O)NC(=CC1=O)C2=O`, for which the Potency in the assay with MKL-1 was 11.8 µM (active); with MKL-2, 8.33 µM (active); with WaGa, 20.9 µM (active).
Regarding `CCNC(=O)Nc1ccc(-c2nc3c(c(N4CCOC[C@H]4C)n2)CCN(C2COC2)C3)cc1`, the Potency entry with MKL-2 was “inactive”. In addition, in the assay with UISO, the Potency is 3.72 µM (active).
